The panel holds about 79,000 compounds, 15% with a hit somewhere; the sample as a whole holds those more often. Unmarked numbers belong to inactive results. Calls of active or inactive are those of the source. No stated cut-off is given here; in the data, active means growth inhibition above about 70%; inactive means the rest.
Assay: NCI Yeast Anticancer Drug Screen. Data for the sgs1 mgt1 strain (AID 161);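 further: 0% = growth of cultures given vehicle only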
Details: S. cerevisiae sgs1 mgt1 strain, at 5.0 µM (retest, dose inferred, filed as 0.5), hits give high values
How it was run: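 This yeast growth screen uses a strain with defined DNA-repair lesions; compound-treated growth is compared with vehicle-treated growth.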

| Compound | growth inhibition |
| --- | --- |
| O=C(Nc1ccccc1-c1nn(C(=S)Nc2ccccc2)c(=S)n(C(=S)Nc2ccccc2)c1=O)C(F)(F)F | 10% |
| Cc1ccc(N=C(N)NN=C(c2ccc(Cl)cc2)c2ccc(Cl)cc2)cc1 | 7% |
| Cc1cccc(C)c1N1C(=O)C(=O)C(c2nc3ccccc3s2)/C(=N/NC(=O)c2ccccc2O)C1=O (stereo not drawn) | 26% |
| CN(C)CC1CC/C(=C\c2ccc(O)cc2)C1=O (stereo not drawn) | -4% |
| CCCCCC=C(c1cc(Br)cc(C(=O)O)c1O)c1cc(Br)cc(C(=O)O)c1O | 0% |
| CCS(CC)(CC)CC1CCCC2=CCC(P(=O)(c3ccccc3)c3ccccc3)CC21 (stereo not drawn) | 11% |
| Cc1c[n+](=O)c2ccccc2n1[O-] | -9% |
| O=C1CC(=S)NC(=S)N1 | -1% |
| CC1=NN(C(=O)c2ccc(Cl)cc2)C(=O)C1N=Nc1ccc(S(=O)(=O)Nc2ncccn2)cc1 (stereo not drawn) | 11% |
| COC(=O)c1cc(=O)n(-c2ccccc2OC)c(SC)n1 | 8% |
| CCCCN(CCCC)Cc1ccc(NC(C(=O)c2ccccc2)c2ccccc2)cc1 (stereo not drawn) | 5% |
| Cn1cc(/C=C/[N+](=O)[O-])c2ccc(OCc3ccccc3)cc21 | 4% |
| O=C(c1ccc([N+](=O)[O-])cc1)N1CCCSC1=S | 10% |
| CCCCCCCCC(=O)NCCN(CCN)C(=O)CCCCCCCC | -33% |
| Cc1nc2sc3c(c2c2nnnn12)CCCC3 | 24% |
| CCC(CC)(C(=O)Nc1ccc2c(c1)c(=O)c1ccccc1n2C)C(=O)Nc1ccc2c(c1)c(=O)c1ccccc1n2C | -25% |
| Cc1ccccc1N1CCN(c2c3c(nc4ccccc24)CCCCC3)CC1 | 7% |
| O=C(Nc1ccccc1)c1cc(Cl)ccc1O | 32% |
| CCCCCCCCCCCCCCCCCCOP(=O)([O-])OC1CC[N+](C)(C)CC1 | 98% (active) |
| CN(C)c1ccc(C(O)(Cc2cccc(C#N)c2)c2ccc(N(C)C)cc2)cc1 | -4% |
| CC(=O)N1CCC(Cc2ccccc2)CC1 | -49% |
| O=[N+]([O-])c1ccc(-n2ncc3cccnc32)c([N+](=O)[O-])c1 | 2% |
| CC(C)OC(=O)c1ccc(NCC2=CC(=O)C=CC2=O)cc1Cl | 55% |

Same assay, conditions: S. cerevisiae sgs1 mgt1 strain, at 50.0 µM (retest, dose inferred, filed as 5.0), hits give high values

| Compound | growth inhibition |
| --- | --- |
| OC1C2COc3nc4ccccc4n3C(O2)C1O (stereo not drawn) | -70% |
| CN(C)CC1Cc2ccsc2C1=O (stereo not drawn) | 54% |
| CCCC(O)C[N+](=O)[O-] (stereo not drawn) | 9% |
| CC1=NC(C)=C(/C(C)=N/NC(=O)c2ccccc2O)C(C)/C1=C(/C)NNC(=O)c1ccccc1O (stereo not drawn) | -1% |
| O=[N+]([O-])c1cccc(S(=O)(=O)N/N=C/c2cc(I)cc([N+](=O)[O-])c2O)c1 | 11% |
| CNC(=O)OC(C)CN1c2ccccc2Sc2ccc(Cl)cc21 (stereo not drawn) | 45% |
| O=[N+]([O-])c1ccc(NSc2ccccc2)cc1 | 97% (active) |
| CCOc1ccc2c(c1)nc1ccccc1[n+]2CC | 27% |
| O=C1C=CC(=O)c2c(O)c(N3CCN(CCO)CC3)c(Cl)c(O)c21 | 99% (active) |
| O=C1CSC(c2cccc([N+](=O)[O-])c2)N1c1ccc(-c2ccc(-n3c(-c4ccccc4)nc4ccccc4c3=O)cc2)cc1 (stereo not drawn) | 78% (active) |
| CCC(=O)c1ccc2ccc3ccccc3c2c1 | 72% (active) |
| N#CSCc1c(Cl)cccc1Cl | 92% (active) |
| O=[N+]([O-])/C(C(Cl)=C(Cl)Cl)=C(/Sc1ccccc1)N1CCOCC1 | 99% (active) |
| COc1c2occc2c(OC)c2c(C)c(C(=O)OCCN3CCOCC3)oc12 | 43% |
| COc1cnn(-c2ccccc2)c(=O)c1SCc1ccc(Cl)c(Cl)c1 | 62% |
| COc1ccc(/C=C/c2c[n+]([O-])ccc2[N+](=O)[O-])cc1 | 96% (active) |
| CS(=O)(=O)OCCCN(CCCOS(C)(=O)=O)c1ccc(C=Nc2ccc(-c3csc(COc4ccc(Br)cc4Br)n3)cc2)cc1 | 82% (active) |
| O=C(Nc1ccccc1-c1nn(C(=S)Nc2ccccc2)c(=S)n(C(=S)Nc2ccccc2)c1=O)C(F)(F)F | 77% (active) |
| Cc1ccc(N=C(N)NN=C(c2ccc(Cl)cc2)c2ccc(Cl)cc2)cc1 | 35% |
| Cc1cccc(C)c1N1C(=O)C(=O)C(c2nc3ccccc3s2)/C(=N/NC(=O)c2ccccc2O)C1=O (stereo not drawn) | 26% |

| Compound | growth inhibition |
| --- | --- |
| CN(C)CC1CC/C(=C\c2ccc(O)cc2)C1=O (stereo not drawn) | 98% (active) |
| CCCCCC=C(c1cc(Br)cc(C(=O)O)c1O)c1cc(Br)cc(C(=O)O)c1O | 95% (active) |
| CCS(CC)(CC)CC1CCCC2=CCC(P(=O)(c3ccccc3)c3ccccc3)CC21 (stereo not drawn) | 11% |
| Cc1c[n+](=O)c2ccccc2n1[O-] | -7% |
| O=C1CC(=S)NC(=S)N1 | -2% |
| CC1=NN(C(=O)c2ccc(Cl)cc2)C(=O)C1N=Nc1ccc(S(=O)(=O)Nc2ncccn2)cc1 (stereo not drawn) | 8% |
| COC(=O)c1cc(=O)n(-c2ccccc2OC)c(SC)n1 | 87% (active) |
| CCCCN(CCCC)Cc1ccc(NC(C(=O)c2ccccc2)c2ccccc2)cc1 (stereo not drawn) | 86% (active) |
| Cn1cc(/C=C/[N+](=O)[O-])c2ccc(OCc3ccccc3)cc21 | 4% |
| O=C(c1ccc([N+](=O)[O-])cc1)N1CCCSC1=S | 21% |
| CCCCCCCCC(=O)NCCN(CCN)C(=O)CCCCCCCC | 97% (active) |
| Cc1nc2sc3c(c2c2nnnn12)CCCC3 | 74% (active) |
| CCC(CC)(C(=O)Nc1ccc2c(c1)c(=O)c1ccccc1n2C)C(=O)Nc1ccc2c(c1)c(=O)c1ccccc1n2C | 71% (active) |
| Cc1ccccc1N1CCN(c2c3c(nc4ccccc24)CCCCC3)CC1 | 95% (active) |
| O=C(Nc1ccccc1)c1cc(Cl)ccc1O | 61% |
| CCCCCCCCCCCCCCCCCCOP(=O)([O-])OC1CC[N+](C)(C)CC1 | 99% (active) |
| CN(C)c1ccc(C(O)(Cc2cccc(C#N)c2)c2ccc(N(C)C)cc2)cc1 | -10% |
| CC(=O)N1CCC(Cc2ccccc2)CC1 | 92% (active) |
| O=[N+]([O-])c1ccc(-n2ncc3cccnc32)c([N+](=O)[O-])c1 | 100% (active) |
| CC(C)OC(=O)c1ccc(NCC2=CC(=O)C=CC2=O)cc1Cl | 100% (active) |
